Experimental data taken from the supplement of paper PMC12067093, “Discovery and optimisation of a covalent ligand for TRIM25 and its application to targeted protein ubiquitination” (Chemical Science, 2025).
The full data set covers some 21,000 targets. This sample favours those with the largest changes.

Compound: CC1Cc2ccccc2N1C(=O)C1CCCN(C1)C(=O)CCl (mixture of isomers) [TRIM25 ligand 11 (diastereomer mixture)]
Assay: probe-labelled cysteine peptide fold change vs DMSO (competition) (log2 fold change); higher = less target engagement (more negative = stronger competition)
Settings: THP-1, incubation time: 4 h
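Further: competitive chemoproteomic profiling in live THP-1 cells with an iodoacetamide desthiobiotin (IA-DTB) probe, comparing probe-labelled peptide intensities in compound-treated cells against DMSO-treated controls.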

Sequence of UniProt Q7Z7L1 (Q7Z7L1 whole entry, looked up): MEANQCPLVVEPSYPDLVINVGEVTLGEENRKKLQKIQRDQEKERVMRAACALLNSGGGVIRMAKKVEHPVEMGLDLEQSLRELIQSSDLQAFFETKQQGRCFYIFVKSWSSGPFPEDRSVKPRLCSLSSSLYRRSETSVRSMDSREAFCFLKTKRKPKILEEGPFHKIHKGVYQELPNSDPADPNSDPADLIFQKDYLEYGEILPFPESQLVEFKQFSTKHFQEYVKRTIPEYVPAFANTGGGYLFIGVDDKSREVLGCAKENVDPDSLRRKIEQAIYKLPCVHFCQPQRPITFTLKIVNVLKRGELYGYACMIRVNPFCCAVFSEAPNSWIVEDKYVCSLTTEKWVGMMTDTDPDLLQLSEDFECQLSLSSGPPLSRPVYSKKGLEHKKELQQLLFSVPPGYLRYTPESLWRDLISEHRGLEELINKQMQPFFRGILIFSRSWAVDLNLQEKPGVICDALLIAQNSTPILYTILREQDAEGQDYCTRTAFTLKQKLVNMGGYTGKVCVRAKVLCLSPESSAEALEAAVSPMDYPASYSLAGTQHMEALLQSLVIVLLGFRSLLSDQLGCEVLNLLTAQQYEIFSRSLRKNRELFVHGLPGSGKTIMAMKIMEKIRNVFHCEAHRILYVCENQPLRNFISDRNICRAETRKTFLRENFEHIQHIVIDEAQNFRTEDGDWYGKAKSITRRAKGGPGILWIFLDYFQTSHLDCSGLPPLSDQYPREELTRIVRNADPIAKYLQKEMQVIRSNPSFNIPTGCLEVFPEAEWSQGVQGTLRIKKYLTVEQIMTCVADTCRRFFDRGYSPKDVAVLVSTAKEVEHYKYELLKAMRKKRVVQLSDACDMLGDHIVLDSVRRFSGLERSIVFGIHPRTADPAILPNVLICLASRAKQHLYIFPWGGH
Sequence of UniProt Q13884 (Q13884 whole entry, looked up): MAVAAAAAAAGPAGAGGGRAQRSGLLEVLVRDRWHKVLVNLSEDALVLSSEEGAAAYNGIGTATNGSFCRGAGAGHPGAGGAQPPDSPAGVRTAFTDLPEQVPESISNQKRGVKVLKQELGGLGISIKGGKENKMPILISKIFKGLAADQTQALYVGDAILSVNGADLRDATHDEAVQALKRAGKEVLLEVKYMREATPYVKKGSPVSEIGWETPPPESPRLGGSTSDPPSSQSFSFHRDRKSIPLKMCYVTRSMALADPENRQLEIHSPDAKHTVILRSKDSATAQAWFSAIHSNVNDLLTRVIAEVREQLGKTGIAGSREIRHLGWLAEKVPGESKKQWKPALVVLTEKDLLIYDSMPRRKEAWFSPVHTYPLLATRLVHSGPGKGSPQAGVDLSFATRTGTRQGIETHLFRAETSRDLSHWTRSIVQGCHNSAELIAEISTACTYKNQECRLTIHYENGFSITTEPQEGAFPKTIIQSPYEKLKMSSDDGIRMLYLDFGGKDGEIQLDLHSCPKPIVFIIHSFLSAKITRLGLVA
Sequence of UniProt Q13813 (Q13813 whole entry, looked up): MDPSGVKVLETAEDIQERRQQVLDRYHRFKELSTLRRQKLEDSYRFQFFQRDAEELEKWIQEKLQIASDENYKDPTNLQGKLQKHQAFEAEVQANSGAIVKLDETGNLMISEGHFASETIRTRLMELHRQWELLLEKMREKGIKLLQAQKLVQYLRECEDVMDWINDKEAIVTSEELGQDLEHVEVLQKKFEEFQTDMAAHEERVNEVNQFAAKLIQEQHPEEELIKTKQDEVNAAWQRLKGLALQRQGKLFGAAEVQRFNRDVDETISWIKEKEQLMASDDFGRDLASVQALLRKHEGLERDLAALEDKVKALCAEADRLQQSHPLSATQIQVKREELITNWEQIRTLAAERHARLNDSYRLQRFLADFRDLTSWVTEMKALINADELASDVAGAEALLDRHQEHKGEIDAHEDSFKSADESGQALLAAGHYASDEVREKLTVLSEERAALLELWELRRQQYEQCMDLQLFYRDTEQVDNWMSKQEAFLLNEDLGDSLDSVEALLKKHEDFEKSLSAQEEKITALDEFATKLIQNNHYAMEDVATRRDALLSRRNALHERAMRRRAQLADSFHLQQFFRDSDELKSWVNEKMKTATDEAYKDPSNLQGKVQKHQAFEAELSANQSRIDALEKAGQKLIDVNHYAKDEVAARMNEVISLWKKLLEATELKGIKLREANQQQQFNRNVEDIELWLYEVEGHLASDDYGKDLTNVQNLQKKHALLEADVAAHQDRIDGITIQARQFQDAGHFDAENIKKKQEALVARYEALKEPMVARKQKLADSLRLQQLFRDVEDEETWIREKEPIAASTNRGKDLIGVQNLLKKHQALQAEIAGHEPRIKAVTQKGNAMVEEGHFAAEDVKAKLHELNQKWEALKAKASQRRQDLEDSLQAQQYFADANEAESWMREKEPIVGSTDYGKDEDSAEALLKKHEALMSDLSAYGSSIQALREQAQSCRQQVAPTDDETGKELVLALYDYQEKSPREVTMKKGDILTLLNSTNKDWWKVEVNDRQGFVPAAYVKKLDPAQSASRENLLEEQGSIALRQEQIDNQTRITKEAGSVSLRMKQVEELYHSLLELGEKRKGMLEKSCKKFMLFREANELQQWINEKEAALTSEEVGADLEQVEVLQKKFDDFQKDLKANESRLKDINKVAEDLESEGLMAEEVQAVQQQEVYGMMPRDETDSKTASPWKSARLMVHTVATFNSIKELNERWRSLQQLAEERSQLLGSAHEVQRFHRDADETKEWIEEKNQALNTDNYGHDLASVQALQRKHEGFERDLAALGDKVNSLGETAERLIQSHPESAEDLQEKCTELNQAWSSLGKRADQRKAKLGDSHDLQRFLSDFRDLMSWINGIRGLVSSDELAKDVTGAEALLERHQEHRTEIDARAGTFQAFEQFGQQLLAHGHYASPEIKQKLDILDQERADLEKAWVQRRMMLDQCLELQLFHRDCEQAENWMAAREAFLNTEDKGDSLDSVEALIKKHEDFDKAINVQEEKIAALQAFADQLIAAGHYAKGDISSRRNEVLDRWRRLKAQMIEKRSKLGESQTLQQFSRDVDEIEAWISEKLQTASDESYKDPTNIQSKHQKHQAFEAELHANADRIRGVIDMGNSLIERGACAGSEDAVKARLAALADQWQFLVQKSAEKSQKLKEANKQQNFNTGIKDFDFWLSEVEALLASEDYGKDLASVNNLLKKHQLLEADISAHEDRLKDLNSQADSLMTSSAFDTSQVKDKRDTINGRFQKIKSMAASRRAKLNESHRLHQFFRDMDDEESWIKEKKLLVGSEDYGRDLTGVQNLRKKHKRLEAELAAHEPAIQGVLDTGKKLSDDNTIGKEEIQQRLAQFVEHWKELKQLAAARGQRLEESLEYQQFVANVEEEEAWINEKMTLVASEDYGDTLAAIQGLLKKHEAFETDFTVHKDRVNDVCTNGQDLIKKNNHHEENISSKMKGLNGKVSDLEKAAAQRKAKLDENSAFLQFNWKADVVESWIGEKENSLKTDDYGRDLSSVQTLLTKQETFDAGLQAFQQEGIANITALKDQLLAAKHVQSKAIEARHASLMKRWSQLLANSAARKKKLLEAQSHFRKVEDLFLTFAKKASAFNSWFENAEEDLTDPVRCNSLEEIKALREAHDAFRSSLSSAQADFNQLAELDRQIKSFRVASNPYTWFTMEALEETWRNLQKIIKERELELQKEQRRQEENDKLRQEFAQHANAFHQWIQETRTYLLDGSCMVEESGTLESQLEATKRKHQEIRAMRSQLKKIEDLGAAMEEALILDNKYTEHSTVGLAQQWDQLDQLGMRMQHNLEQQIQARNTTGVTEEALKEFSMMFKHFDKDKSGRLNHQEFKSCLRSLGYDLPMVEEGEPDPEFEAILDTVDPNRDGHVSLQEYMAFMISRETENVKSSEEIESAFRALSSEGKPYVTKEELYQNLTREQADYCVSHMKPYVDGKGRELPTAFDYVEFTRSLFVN
Sequence of UniProt Q96DX4 (Q96DX4 whole entry, looked up): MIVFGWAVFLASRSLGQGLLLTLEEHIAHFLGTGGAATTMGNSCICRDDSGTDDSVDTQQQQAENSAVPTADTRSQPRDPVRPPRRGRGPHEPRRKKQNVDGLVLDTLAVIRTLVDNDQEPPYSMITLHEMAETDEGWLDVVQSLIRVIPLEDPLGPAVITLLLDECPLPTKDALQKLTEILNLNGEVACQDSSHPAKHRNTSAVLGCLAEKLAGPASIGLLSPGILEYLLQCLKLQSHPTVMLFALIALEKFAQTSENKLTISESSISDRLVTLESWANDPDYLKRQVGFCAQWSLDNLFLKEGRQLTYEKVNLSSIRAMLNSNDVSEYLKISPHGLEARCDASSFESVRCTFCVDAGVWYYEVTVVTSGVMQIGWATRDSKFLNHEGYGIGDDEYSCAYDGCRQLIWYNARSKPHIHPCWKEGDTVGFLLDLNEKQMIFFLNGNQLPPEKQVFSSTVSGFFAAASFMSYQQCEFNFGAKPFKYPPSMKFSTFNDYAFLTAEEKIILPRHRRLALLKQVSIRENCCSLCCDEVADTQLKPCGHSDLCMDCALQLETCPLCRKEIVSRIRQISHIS
Sequence of UniProt Q9Y371 (Q9Y371 whole entry, looked up): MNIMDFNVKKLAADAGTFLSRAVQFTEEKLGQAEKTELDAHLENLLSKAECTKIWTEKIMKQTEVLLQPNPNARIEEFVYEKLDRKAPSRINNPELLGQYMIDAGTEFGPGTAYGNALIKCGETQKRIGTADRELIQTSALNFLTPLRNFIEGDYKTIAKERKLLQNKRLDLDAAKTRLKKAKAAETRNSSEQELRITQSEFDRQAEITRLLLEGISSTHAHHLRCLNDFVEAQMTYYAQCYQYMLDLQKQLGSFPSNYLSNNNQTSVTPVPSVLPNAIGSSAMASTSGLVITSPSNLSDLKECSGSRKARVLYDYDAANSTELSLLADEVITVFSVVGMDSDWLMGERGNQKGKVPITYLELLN
Sequence of UniProt Q9Y224 (Q9Y224 whole entry): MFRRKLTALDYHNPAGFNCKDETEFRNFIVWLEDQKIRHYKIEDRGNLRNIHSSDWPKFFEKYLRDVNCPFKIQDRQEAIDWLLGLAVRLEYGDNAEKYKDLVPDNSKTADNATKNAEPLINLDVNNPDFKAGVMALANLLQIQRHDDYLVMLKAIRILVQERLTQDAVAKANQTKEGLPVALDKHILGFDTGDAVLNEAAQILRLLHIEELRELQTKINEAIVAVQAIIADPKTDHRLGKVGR

Target	probe-labelled cysteine peptide fold change (10 µM)	probe-labelled cysteine peptide fold change (50 µM)
SEC23B_Q15437_434_GPCVSENELGVGGTSQWK (UniProt Q15437)	0.0914	0.096
SPCS2_Q15005_17+26_SGGSGGCSGAGGASNCGTGSGR (UniProt Q15005)	-0.266	-0.603
SRGAP2_O75044_486_TDCSLAR (UniProt O75044)	-0.0891	-0.197
SF1_Q15637_282+292_CGGAGHIASDCK (UniProt Q15637)	-0.0927	-0.0122
SLMAP_Q14BN4_120_KVTHGCIVSTIK (UniProt Q14BN4)	-0.0304	0.0755
SMAD9_O15198_93_GLPHVIYCR<|>SMAD3_Q15796_89_GLPHVIYCR<|>SMAD2_Q99717_129_GLPHVIYCR (UniProt Q99717+Q15796+O15198)	-0.076	-0.0521
SACS_Q9NZJ4_3694_QCDVLQLLWTSCPILPEK (UniProt Q9NZJ4)	-0.00918	-0.0315
SLFN11_Q7Z7L1_322_VNPFCCAVFSEAPNSWIVEDK (UniProt Q7Z7L1)	0.661	0.447
SMARCB1_Q12824_167_TFPLCFDDHDPAVIHENASQPEVLVPIRLDMEIDGQKLR (UniProt Q12824)	-0.0714	0.0299
SIGIRR_Q6IA17_174_LYDAYVSYSDCPEDR (UniProt Q6IA17)	0.24	-0.151
SCAF11_Q99590_752_QMNENSVTHCSENNMPSSDLADEK (UniProt Q99590)	0.00365	-0.727
SAE1_Q9UBE0_303_YCFSEMAPVCAVVGGILAQEIVK (UniProt Q9UBE0)	-0.0632	-0.0869
SH3GLB1_Q9Y371_304_ECSGSR (UniProt Q9Y371)	-0.137	0.575
SNX18_Q96RF0-2_570_CNTISFATLAEIHHFHQIR (UniProt Q96RF0)	0.155	0.111
SORBS3_O60504_482_GEHICLIR (UniProt O60504)	0.12	0.166
RPS6KA1_Q15418_432_ETIGVGSYSECKR (UniProt Q15418)	0.185	-0.833
SEC24C_P53992_493_RVDAYDRPELSLGSYEFLATVDYCK (UniProt P53992)	-0.123	0.0859
SBF1_O95248_987_SCTFQLLK (UniProt O95248)	-0.0361	0.064
SEL1L3_Q68CR1_475_QEACHLHNSYLDLQR (UniProt Q68CR1)	-0.0373	-0.0246
RSPRY1_Q96DX4_190_LTEILNLNGEVACQDSSHPAK (UniProt Q96DX4)	-0.258	-0.129
RTN3_O95197-3_42_SCSSSCAVHDLIFWR (UniProt O95197)	-0.124	-0.737

Target	probe-labelled cysteine peptide fold change (10 µM)	probe-labelled cysteine peptide fold change (50 µM)
SND1_Q7KZF4_96_EVCFTIENK (UniProt Q7KZF4)	0.00729	0.0683
RPS2_P15880_222_KLLMMAGIDDCYTSAR (UniProt P15880)	-0.59	-0.607
RSBN1_Q5VWQ0_671_IQLCDNDIYFIPR (UniProt Q5VWQ0)	0.00486	0.13
SETX_Q7Z333_1398_AGSHTAQNSDIFVPESDRSDYNCTGGTEVLANSNR (UniProt Q7Z333)	-0.136	-0.652
SIRT5_Q9NXA8_293+303_FHFQGPCGTTLPEALACHENETVS (UniProt Q9NXA8)	0.203	-0.0498
SRBD1_Q8N5C6_912_SIVCLEDLQIGTVLTGK (UniProt Q8N5C6)	0.0769	-0.14
SPTAN1_Q13813_1622_GACAGSEDAVK (UniProt Q13813)	-0.135	-0.00186
SNRPB_P14678_43+45_HMNLILCDCDEFRK (UniProt P14678)	-0.0283	-0.00106
SNUPN_O95149_199_GHPFYDCQTDFR (UniProt O95149)	0.47	0.00215
SPECC1_Q5M775_633_EICDHQAEQLSR (UniProt Q5M775)	-0.00943	-0.0553
SMYD3_Q9H7B4_263_DQYCFECDCFR (UniProt Q9H7B4)	-0.0567	0.116
SIPA1_Q96FS4_467_AHTPCTPHTTYR (UniProt Q96FS4)	0.187	0.0943
SORD_Q00796_179_VLVCGAGPIGMVTLLVAK (UniProt Q00796)	-0.904	-0.915
RTRAF_Q9Y224_19_LTALDYHNPAGFNCK (UniProt Q9Y224)	0.414	0.404
SBF1_O95248_839_VCTESGVTSDHLK (UniProt O95248)	0.116	0.0908
RUBCNL_Q9H714_641_QCFQSSECPR (UniProt Q9H714)	0.144	0.15
SLC4A7_Q9Y6M7_120_VQFILGTEDDDEEHIPHDLFTEMDELCYR (UniProt Q9Y6M7)	0.222	-0.577
SEC23A_Q15436_88_LWACNFCYQR (UniProt Q15436)	0.0643	0.249
SCFD2_Q8WU76_507_ALAQVFCEESGLSPLLQK (UniProt Q8WU76)	0.0961	0.0426
SNX14_Q9Y5W7_593_IPVFCIDVER (UniProt Q9Y5W7)	0.3	0.776
SNTB1_Q13884_515_DGEIQLDLHSCPK (UniProt Q13884)	0.144	0.6
